Compound activity (PubChem)
Hits are enriched below; roughly 28% of the tested compounds scored in any of these assays.
CD11b adhes inh: CD11b/CD18-fibrinogen binding inhibition; P05107+P11215; K562 CD11b/CD18 adhesion to fibrinogen, ATPlite luminescence; Mn2+ added to activate the integrin; inhibition, % at 10 µM; 93,000 compounds, 0.54% hits; AID 1497;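 active means primary inhibition of 50% or more at 10 µM, then 40% or more on retest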
Target sequence (P05107 whole entry, looked up, other chains not shown): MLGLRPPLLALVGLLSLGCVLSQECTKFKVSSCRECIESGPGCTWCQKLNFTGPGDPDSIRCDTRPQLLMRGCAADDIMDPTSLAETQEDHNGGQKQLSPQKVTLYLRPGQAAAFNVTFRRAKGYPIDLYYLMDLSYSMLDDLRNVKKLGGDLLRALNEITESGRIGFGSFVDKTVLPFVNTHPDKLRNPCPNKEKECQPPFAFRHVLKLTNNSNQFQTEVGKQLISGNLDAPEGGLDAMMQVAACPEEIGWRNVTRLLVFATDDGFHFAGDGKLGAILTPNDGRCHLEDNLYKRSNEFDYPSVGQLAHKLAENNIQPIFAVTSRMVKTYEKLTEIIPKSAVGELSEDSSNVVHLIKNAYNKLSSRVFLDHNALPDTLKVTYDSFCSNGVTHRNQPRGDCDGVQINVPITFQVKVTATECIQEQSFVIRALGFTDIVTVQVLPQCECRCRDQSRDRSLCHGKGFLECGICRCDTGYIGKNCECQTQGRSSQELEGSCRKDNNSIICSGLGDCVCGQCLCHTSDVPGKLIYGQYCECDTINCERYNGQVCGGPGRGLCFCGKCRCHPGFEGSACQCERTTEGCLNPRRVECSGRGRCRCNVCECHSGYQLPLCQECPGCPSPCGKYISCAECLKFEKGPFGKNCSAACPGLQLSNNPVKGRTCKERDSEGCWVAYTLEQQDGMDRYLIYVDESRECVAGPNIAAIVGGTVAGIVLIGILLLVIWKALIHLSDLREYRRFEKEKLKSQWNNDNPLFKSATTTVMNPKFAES
CYP2C19 inh: blocks human cytochrome P450 2C19 | CYP2C19 Supersomes, luciferin-H EGE luminescence, 30 min | inhibition, % at 5 µM | 96,000 compounds, 21% hits;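 active means CYP2C19 inhibition above a set limit at 5 µM in the primary screen, cut at about 50% in these data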;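 further: plate controls were negative control wells for no effect and 2.5 mM tranylcypromine positive control for full effect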
CYP2C9 inh: human CYP2C9 inhibition. CYP2C9 Supersomes, luciferin-H conversion, luminescence. inhibition, % at 5 µM. 96,000 compounds, 20% hits;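 active means blocking of liver enzyme CYP2C9 beyond about 50% at 5 µM, limit read from the data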
CD11b adhes enh: CD11b/CD18-fibrinogen binding enhancement. K562 CD11b/CD18 adhesion to fibrinogen, ATPlite luminescence. activation, % at 10 µM. 93,000 compounds, 0.07% hits. AID 1499. P05107+P11215;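 active means 10 µM primary screen giving 50% or more activity, confirmed by 40% or more on retest at that dose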
CYP2C19 act: increases human CYP2C19 enzyme activity; P33261; recombinant CYP2C19, luciferin-H EGE luminescence; hits give high values; 0 = fully inhibited enzyme, 1 = untreated enzyme; activation factor at 5 µM; 96,000 tested, under 10 active;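 active means activation factor of at least 2 at 5 µM in the primary screen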;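 further: 0 = wells with 2.5 mM tranylcypromine and 1 = vehicle-only wells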
CYP2C9 act: CYP2C9 (human) activation | P11712 | recombinant CYP2C9, luciferin-H conversion, luminescence; hits give high values; factor 1 = untreated enzyme, 0 = blocked | activation factor at 5 µM | 96,000 compounds, 1.4% hits | AID 1024;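 active means activation factor of 2 or more for CYP2C9 at a 5 µM dose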;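 further: 0 = sulfaphenazole-blocked wells and 1 = vehicle-only wells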
An asterisk follows results filed as active; x = no result shown.

SMILES | CD11b adhes inh | CYP2C19 inh | CYP2C9 inh | CD11b adhes enh | CYP2C19 act | CYP2C9 act
CCn1cc(CNC(=O)c2cc(Cl)ccc2OC)c(C)n1 | -8.7 | 46.7 | -64.4 | -1.4 | 0.5 | 1.6
COc1ccc(OC)c(-n2c(SC)nnc2-c2c[nH]c3ccccc23)c1 | -9.2 | 77.7* | 67.7* | 1.1 | 0.2 | 0.3
COc1cccc(C2C=C(c3ccc(Br)s3)Nc3ncnn32)c1OC (centres undefined) | -2.0 | 98.1* | 83.3* | -2.1 | 0 | 0.2
CCc1cc2c(SCC(=O)C(C#N)=C3N(C)c4ccccc4N3C)ncnc2s1 | 6.9 | 40.4 | 61.6* | -0.9 | 0.6 | 0.4
COC(=O)/C=C1/S/C(=N/NC(=O)c2ccccc2)NC1=O | x | -9.0 | 28.8 | x | 1.1 | 0.7
c1ccc2nc(-c3ccncc3)ccc2c1 | x | 67.8* | 36.0 | x | 0.3 | 0.6
Cc1cc(S(=O)(=O)N2CCCC2C(=O)N2CCOCC2)c(C)cc1Cl (centres undefined) | -43.3 | 63.1* | -198.8 | -5.3 | 0.4 | 3*
NC(=O)CSc1nnc(C2CC2)n1-c1ccccc1 | -3.5 | -9.2 | 1.1 | -2.4 | 1.1 | 1
Cc1nc(NCCCO)c(C#N)c2c1COC(C)(C)C2 | -1.5 | 10.3 | 4.9 | 3.8 | 0.9 | 1
COc1ccc(C(=O)Nc2nc(C)c(C)s2)cc1OC | -20.2 | 6.0 | 0.2 | 0.0 | 0.9 | 1
Cc1cc(C)n(C(=O)CNC(=O)c2cccs2)n1 | -5.4 | 17.8 | 12.6 | 0.5 | 0.8 | 0.9
CCOc1ccc(NC(=S)N2CCc3cc(OC)c(OC)cc3C2COc2ccc3c(C)cc(=O)oc3c2)cc1 (centres undefined) | -22.8 | x | x | 51.2 | x | x
CCn1c(=O)c(C(=O)NCc2cccnc2)c(O)c2ccccc21 | -9.8 | 27.5 | 71.9* | -2.1 | 0.7 | 0.3
COCCN(C(=S)Nc1cccc(OC)c1)C1CCN(C(C)C)CC1 | -8.7 | x | x | -2.7 | x | x
Cc1c(N2C(=O)CS/C2=N\N=C\c2ccc(Br)cc2)c(=O)n(-c2ccccc2)n1C | x | 1.1 | -3.0 | x | 1 | 1
c1ccc(-c2oc3ncnc(NCCCN4CCOCC4)c3c2-c2ccccc2)cc1 | 17.7 | 90.1* | 93.7* | 3.1 | 0.1 | 0.1
CCOc1ccc(C2=C(C=Nc3c(C)n(C)n(-c4ccccc4)c3=O)C(c3ccc(F)cc3)c3ccccc3O2)cc1 (centres undefined) | 0.8 | 18.4 | 58.5* | 63.4 | 0.8 | 0.4
COc1ccc(C2SCCN2S(=O)(=O)c2ccc(F)cc2)cc1OC (centres undefined) | 2.0 | 55.8* | -81.6 | -6.9 | 0.4 | 1.8
COc1ccc(/C=C/C(=O)NCc2cn(C)nc2C)cc1COc1ccc(Br)cc1 | x | 67.1* | 60.5* | x | 0.3 | 0.4
COc1ccc(CCNC(=O)COC(=O)c2cnc(C)cn2)cc1OC | -2.6 | 0.1 | -3.3 | -6.5 | 1 | 1
COc1ccccc1-c1noc(-c2ccccc2C(=O)N2CCOCC2)n1 | 13.5 | 20.8 | 42.5 | -4.9 | 0.8 | 0.6
COc1ccc(NC(=O)CN2CCN(CC(=O)Nc3ccc(OC)c(OC)c3)CC2)cc1 | -1.1 | 11.0 | -7.5 | 0.8 | 0.9 | 1.1
O=C(Nc1ccc(O)cc1C(=O)O)c1ccc2c(c1)C(=O)N(Cc1ccco1)C2=O | -44.7 | -1.8 | 59.8* | 13.8 | 1 | 0.4
O=C(Nc1ccc(F)cc1F)c1cc2nc3c(c(C(F)(F)F)n2n1)CCCC3 | 10.3 | x | x | 99.7 | x | x
CCOc1ccccc1/C=C(/NC(=O)c1ccccc1)C(=O)N(CC)CC | -1.7 | x | x | 4.1 | x | x
CCCCCCn1c(SCC(=O)c2c(N)n(C)c(=O)n(C)c2=O)nc2ccccc21 | 12.8 | 22.1 | 74.6* | 1.6 | 0.8 | 0.3
Cc1ccccc1-n1c(C)nnc1SCC(=O)N1CC(=O)Nc2ccccc21 | 1.4 | 70.2* | -14.7 | -2.5 | 0.3 | 1.1
CCC(CO)NC1=C([N+](=O)[O-])C(=O)CC(C)(C)C1 (centres undefined) | 3.9 | x | x | 2.3 | x | x
O=S(=O)(NCc1cccnc1)c1cccc2cccnc12 | 8.2 | -5.8 | -63.1 | -3.2 | 1.1 | 1.6
O=C(COC(=O)c1cccs1)NCc1ccco1 | -8.5 | 69.7* | 20.2 | -1.3 | 0.3 | 0.8
